Hits are enriched below; roughly 12% of the tested compounds scored in any of these assays.
AMA1 RON2 block: AMA1-RON2 (P. falciparum) interaction inhibition; AlphaScreen AMA1-biotinylated RON2 peptide binding; Potency, µM (doses to about 58.2 µM), without a hit: at the top dose activity change, negative = inhibition, actives largely listed as inhibitors; 0.2% of 360,000 active;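 note: potency is the fitted concentration of half-maximal effect; 0% = vehicle wells and -100% = peptide control; nearly all actives have a fitted effect of over 45% in size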
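AMA1 (3D7) with his tag at 25 nM final met compounds first, then biotinylated RON2 peptide at 25 nM; detection used donor plus acceptor beads, 10 µg/mL apiece, read by AlphaScreen after 30 min at room temperature.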
SARS PLpro yeast: inhibitors of SARS-CoV papain-like protease in yeast. S. cerevisiae expressing SARS-CoV PLpro, growth rescue. Potency, µM (top dose mostly 32.9 µM), without a hit: top-dose activity, positive = growth rescue, usual class: activators. AID 485353. 0.19% of 330,000 active; calls by dose curve; note: potency is the fitted concentration of half-maximal effect; 0% is about no effect; nearly all actives have a fitted effect of over 55% in size
Pf growth 48h: inhibits P. falciparum growth in the first generation, 48 h | P. falciparum luciferase growth in erythrocytes, 48 h | Potency, µM (doses to about 28.7 µM), for the others: top-dose activity change, negative = inhibition, actives largely listed as inhibitors | 5.9% of 310,000 active; note: potency is the fitted concentration of half-maximal effect; % is set by controls: 0 for no effect and ±100 for the full control effect
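Erythrocytes infected with P. falciparum carrying an integrated firefly luciferase reporter (2% hematocrit, 0.1% parasitemia final) were exposed to compounds in RPMI 1640 with 0.5% Albumax at 37 C, 5% CO2. Growth inhibition was scored as reduced luminescence.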
HCV inh: HCV inhibition. Huh7.5.1 HCVcc-Cre infection, luciferase reporter, 44 h. 3.4% of 340,000 active. Potency, µM (highest dose often 41.8 µM), for the others: at the top dose activity change, negative = inhibition, usual class: inhibitors. AID 651820; note: potency is the fitted concentration of half-maximal effect; % is set by controls: 0 for no effect and ±100 for the full control effect
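A cell-based infection assay in which seeded cells (1,000 per well) receive test compound after 4 h, are inoculated with HCVcc-Cre at approximately 0.5 moi, and are incubated 44 h before luminescence detection.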
NS1 inh: inhibitors of influenza NS1 protein function | Potency, µM (titrated, usually from 46.1 µM), inactives show at the highest dose activity, positive = more growth | 0.4% of 270,000 active; calls by dose curve; note: potency is the fitted concentration of half-maximal effect; actives are rising curves; nearly all actives have a fitted effect of over 50% in size
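In this qHTS, NS1 from influenza A is expressed in budding yeast, where it slows growth. Cells are switched from glucose to 2% galactose medium (pH 6.0, -URA), treated with compound, and growth recovery is read at OD600.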
Pf growth 96h: P. falciparum growth inhibition at 96 hour, primary screen for plastid delayed-death inhibitors. P. falciparum luciferase reporter growth, 96 h. Potency, µM (highest dose often 28.7 µM), for inactives: top-dose activity change, negative = inhibition, most hits filed as inhibitors. 6.9% of 320,000 active; note: potency is the fitted concentration of half-maximal effect; % is set by controls: 0 for no effect and ±100 for the full control effect
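P. falciparum expressing integrated firefly luciferase, in erythrocytes at 2% hematocrit, 0.05% parasitemia, incubated with compounds 96 h at 37 C, 5% CO2. Growth inhibition read as loss of luminescence; two-generation exposure targets delayed-death apicoplast inhibitors.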
Flu NS1 inh: influenza NS1 function inhibition validation; shares compounds with NS1 inh; influenza NS1 function cell assay, 15-point titration; activity change, negative = inhibition, % at 32.9 µM; 1,400 tested, under 10 active; calls by dose curve; note: 0% is about no effect
Flu PR8 replic: influenza virus titer reduction, NS1 project; virus titer (log TCID50), log10 TCID50 at 5 µM; MDCK infected influenza A/PR/8/34, virus titer TCID50; hits give low values; 30% of 95 active; shares compounds with NS1 inh; call rule not given here
* = called active by the depositor; ? = inconclusive; / = no result given; [ ] = dose if it differs, or a comment. Unless noted, calls come from the whole dose curve; as a rule, active = well fitted curve in the direction sought with a large enough effect; inconclusive = small, poorly fitted or top-dose-only effect, or another doubt; inactive = no such curve, though single readings can be large; an effect the other way counts as inactive or inconclusive.

SMILES	AMA1 RON2 block	SARS PLpro yeast	Pf growth 48h	HCV inh	NS1 inh	Pf growth 96h	Flu NS1 inh	others
NC(=O)[C@H](Cc1cc2ccccc2s1)NC(=O)[C@@H]1CC2(CC(c3cccc(NC(=O)[C@@H]4CCC(=O)N4)c3)=NO2)CN1C(=O)/C=C/Sc1ccccc1 (stereo partly specified)	-3%	-2%	13µM*	-6%	18µM*	?	33
C[C@H](NC(=O)N1CCn2c1nc1ccccc12)C(=O)N1CCCCC1	127%	-6%	13%	10%	6%	23%	/
Cc1ccsc1C(=O)OCC(=O)c1ccc(OC(F)F)cc1	4%	2%	72%	-9%	/	45%	/
O=C(Cc1c[nH]c2ccccc12)Nc1nc2ccccc2[nH]1	21%	0%	19%	10%	11µM*	?	-1
O=C1Nc2cc(S(=O)(=O)N3CCCC3)ccc2N2CCCC12 (stereo unspecified)	-2%	0%	17µM*	4%	13µM*	-17%	33
O=C(COC(=O)c1cccc(S(=O)(=O)N2CCOCC2)c1)Nc1nc(-c2ccccc2Cl)cs1	-5%	0%	68%	14%	11µM*	108%	?
CCN(CC)C(=O)CSc1nc(O)cc(=O)n1-c1ccccc1OC	-1%	3%	-16%	12%	8.9µM*	12%	37
O=C(Nc1nnc(SCc2ccc(F)cc2)s1)C1Cc2ccccc2CN1C(=O)c1ccco1 (stereo unspecified)	58%	-1%	-21%	?	7.9µM*	-8%	6
Cc1ccsc1C(=O)N1CCC1(C)C(=O)NS(=O)(=O)c1ccccc1 (stereo unspecified)	-9%	/	/	/	/	/	/
O=C(Nc1ccc(Cc2ccncc2)cc1)c1ccc(Cl)c([N+](=O)[O-])c1	-5%	-9%	?	-21%	5%	?	/
COc1cc(OC)cc(C(=O)NC(C(=O)Nc2ccc3c(c2)OCO3)C(C)C)c1 (stereo unspecified)	-9%	-6%	?	?	/	-65%	/
CCOC(=O)c1ccc(NC(=O)CSc2nc(C)cc(=O)[nH]2)cc1	-28%	-5%	2%	13%	?	52%	-10	Flu PR8 replic=8
CC(=O)Nc1ccc(/C(C)=N/Nc2nc(Nc3cccc4ccccc34)nc(N3CCOCC3)n2)cc1	10%	8%	13µM*	?	4.5µM*	?	?
COc1ccc(-c2nc(NC(=O)Cn3cnnn3)sc2C)cc1	-1%	0%	22%	-3%	/	40%	/
Cc1cc(CN2CCCC(C(=O)Nc3ccc(-c4nc5ccccc5[nH]4)cc3)C2)n[nH]1 (stereo unspecified)	24%	5%	?	-15%	7%	7%	/
O=C(COC(=O)c1cccc(Cl)c1)Nc1cccc(S(=O)(=O)NC2=NCCC2)c1	-1%	-5%	/	9%	/	/	/
O=C(N[C@@H]1CC[C@@H](CCn2cc(-c3ccccc3)nn2)O[C@@H]1CO)c1cnccn1	3%	/	/	/	/	/	/
O=C(c1cc(-c2ccncc2)nc2ccccc12)N1CCN(c2ccc(N3CCOCC3)nn2)CC1	5%	9%	12µM*	/	?	?	-33
CCOc1ccc2c(c1)C(C)=CC(C)(C)N2S(=O)(=O)c1ccc(F)cc1	13%	-4%	-16%	?	-56%	?	/
CCCOc1ccc(C(=O)N2CCN(c3ccc(N)cc3Cl)CC2)cc1	-18%	-4%	?	-5%	11µM*	/	-23
O=C(CCn1cccn1)N1CCCC(N2CCN(c3cccc(Cl)c3)CC2)C1 (stereo unspecified)	-5%	-4%	-18%	/	11%	65%	/
Cc1ccc(S(=O)(=O)N2CCN(C(=O)CC(C)n3cncn3)CC2)cc1C (stereo unspecified)	1%	4%	10%	22%	?	10%	-9
Cc1ccc(-n2c(C)c(C)c3c(N)ncnc32)cc1	0%	0%	21%	-15%	-16%	13%	/
CC1CCN(C(=O)c2[nH]cnc2C(=O)N[C@@H](C)c2ccccc2)CC1	18%	-2%	31%	?	/	0%	/
CC1(c2ccc3ccccc3c2)NC(=O)N(CC(=O)Nc2cccc(S(=O)(=O)N3CCOCC3)c2)C1=O (stereo unspecified)	3%	-3%	-13%	6%	10µM*	?	17	Flu PR8 replic=8.3
SMILES	AMA1 RON2 block	SARS PLpro yeast	Pf growth 48h	HCV inh	NS1 inh	Pf growth 96h	Flu NS1 inh	others
O=C(N/N=C/C=C\c1ccccc1[N+](=O)[O-])c1cc(-c2ccccc2)nc2ccccc12	30%	-1%	?	?	7.1µM*	-7%	11
CCOC(=O)c1c(C)[nH]c(C(=O)/C(C#N)=C/c2ccc(OCC)cc2)c1C	-1%	16%	-14%	?	4µM*	-5%	-21
COCC(C)n1c(C)cc(C(=O)CSc2nc(C)c(C)c(C)n2)c1C (stereo unspecified)	-7%	0%	?	10µM*	?	?	-5
O=c1cc(-c2ccc(F)cc2)[nH][nH]1	25%	23%	-11%	18%	13µM*	-24%	20
O=C(CCCOc1ccccc1)Nc1ccc(Cl)cn1	9%	-1%	20%	?	/	74%	/
Cc1ccc(NC(=O)CSc2nc(O)cc(=O)n2C)cc1	11%	-1%	-4%	-4%	11µM*	-1%	?
O=C(COC(=O)CCCOc1ccccc1)NNC(=O)c1ccc([N+](=O)[O-])cc1	110%	-6%	16%	-15%	-3%	-7%	/
O=C(NCc1cc(C(F)(F)F)cc(C(F)(F)F)c1)C12CN(Cc3ccccc3)CC1C(c1cccc([N+](=O)[O-])c1)=NO2 (stereo unspecified)	-3%	-2%	13µM*	-11%	22µM*	?	-18	Flu PR8 replic=7.3*
Cc1ccc2c(C)nc(Nc3nc(CSc4nnnn4-c4ccccc4)cc(=O)[nH]3)nc2c1	8%	2%	2.3µM*	11µM*	14µM*	/	-25
COCCCn1c(=O)c2sccc2n(Cc2ccc(C)cc2)c1=O	39%	2%	1%	-7%	-10%	-8%	/
O=Cc1[nH]c2ccccc2c1N(C(=O)CCl)c1ccc([N+](=O)[O-])cc1	-1%	-1%	?	?	5%	0%	/
CN(C)/C=C/C(=O)c1nnn(C2CCCCC2)c1NC1CCCCC1	-3%	0%	5.2µM*	-27%	7.9µM*	/	?

Bioassay records (PubChem BioAssay)
